Measured values as given in PubChem BioAssay AID1276 (Columbia University Molecular Screening Center, 2008).
About 2,000 (1.1%) of roughly 190,000 compounds were called active.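 The calls were made as follows: active = activation above a set limit, based on mean plus 3 SD of controls (cut at about 140% in these data); inconclusive = one replicate above the limit, the other below; inactive = the rest.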 What follows is part of a selection rich in actives, with near analogues and random picks from the rest.

Assay: activators of APP 5'UTR luciferase reporter, primary screen, SH-SY5Y cells (AID 1276)
Settings: SH-SY5Y APP 5'UTR luciferase reporter, luminescence; at 2 µM; hits give high values; zero percent = DMSO vehicle wells

Which activation does the source give for COc1ccc(-n2nnnc2SCC(=O)Nc2ccccc2)cc1 here?
The activation was 6.08% (inactive).

Which activation does the source give for O=C(COc1ccc(S(=O)(=O)N2CCCCC2)cc1)NCc1ccccn1 here?
The activation was 2.08% (inactive).

With CC(C)C(=O)Nc1cccc(C(=O)Nc2ccc3c(c2)OCO3)c1 as the compound, how does the activation read?
The activation was 138% (active).

Which activation does the source give for O=C(NC1CC1)C1CCCN(C(=O)NC2CCCCC2)C1 (stereo unspecified) here?
The activation was 18.2% (inactive).

With COCCNC(=O)c1ccc(N2CCC3(CC2)OCCO3)c([N+](=O)[O-])c1 as the compound, how does the activation read?
The activation was 5.47% (inactive).

With CC1CN/C(=C\C(=O)c2ccc(Br)cc2)C(=O)N1 (stereo unspecified) as the compound, how does the activation read?
Its activation is 138% (active).

Which activation does the source give for CCn1c2ccccc2c2cc(CC(N)=O)ccc21 here?
Its activation is -15% (inactive).

For O=C(Nc1nc(-c2cccnc2)cs1)c1ccccc1F, which activation is on record?
Its activation is 61.5% (inactive).

Which activation does the source give for O=C(CSc1ccccc1)Nc1ccc(NC(=O)c2ccco2)cc1 here?
The activation was 6.16% (inactive).

For COc1cc(NC(=O)c2cccs2)ccc1NC(=O)c1ccccc1Cl, which activation is on record?
Its activation is 37.2% (inactive).

With Cc1ccc(-n2cc3ccc([N+](=O)[O-])cc3n2)cc1 as the compound, how does the activation read?
The activation was 179% (active).

With Cc1ccc(C(=O)Nc2cccc3ncccc23)cc1[N+](=O)[O-] as the compound, how does the activation read?
The activation was -2.5% (inactive).

Which activation does the source give for CN1CCN(c2ccc(NC(=O)c3ccc4c(c3)OCCO4)cc2Cl)CC1 here?
The activation was 144% (active).

Which activation does the source give for CCCCOc1ccc(C(=O)NCC(=O)OCC(=O)N2CCN(S(=O)(=O)c3ccc(C)cc3C)CC2)cc1 here?
Its activation is -1.98% (inactive).

For O=C(N/N=C/c1ccc(Cl)cc1)c1nc2ccc([N+](=O)[O-])cc2c(=O)[nH]1, which activation is on record?
The activation was 5.49% (inactive).

For Cc1cccc(-n2c(C)cc(/C=N/NC(N)=S)c2C)c1, which activation is on record?
The activation was -0.81% (inactive).

With Cc1noc(C)c1/C=N/Nc1ccc2ccccc2n1 as the compound, how does the activation read?
The activation was 169% (active).

Which activation does the source give for Cc1cc(C)c(NC(=O)c2oc3ccccc3c2COc2ccccc2)c(C)c1 here?
The activation was -0.13% (inactive).

For O=C(O)c1cccc(N2C(=O)Nc3ccccc3N2O)c1, which activation is on record?
The activation was 27.8% (inactive).

For O=C(c1cc(-c2ccccc2O)on1)N1CCCC1, which activation is on record?
Its activation is 102% (inactive).

With COc1cccc(C(=O)Nc2nc3ccc(S(C)(=O)=O)cc3s2)c1 as the compound, how does the activation read?
The activation was 61.6% (inactive).

Which activation does the source give for Cc1nc2ccccc2cc1C(=O)N/N=C/c1ccc([N+](=O)[O-])cc1 here?
The activation was -13.5% (inactive).

For O=[N+]([O-])c1ccc2oc(-c3cccc(O)c3)nc2c1, which activation is on record?
The activation was 184% (active).

With COc1ccc(-c2cn3ccsc3n2)cc1 as the compound, how does the activation read?
The activation was 135% (active).

For Cc1cc(C)nc(N/N=C/c2c(C)oc3ccccc23)n1, which activation is on record?
The activation was 22.1% (inactive).

Which activation does the source give for Cc1nc2ccccc2nc(=O)c1NNc1ccc([N+](=O)[O-])cc1 here?
Its activation is -4.38% (inactive).

For Nc1ccc(-c2nnc(-c3ccc(-c4ccccc4)cc3)o2)cc1, which activation is on record?
Its activation is 79.7% (inactive).

For COc1ccccc1NC(=O)C1=C(C)NC(=O)NC1c1ccc(C)s1 (stereo unspecified), which activation is on record?
The activation was 12.8% (inactive).

For CCCCCOc1ccc(/C=C/C(=O)NCCc2nc3ccccc3[nH]2)cc1OC, which activation is on record?
Its activation is -0.79% (inactive).

For O=[N+]([O-])c1cccc(Nc2c3ccccc3nc3ccccc23)c1, which activation is on record?
The activation was -0.09% (inactive).

With O=[N+]([O-])c1cc(Br)c(O)c(/C=N/Nc2nc3ccccc3s2)c1 as the compound, how does the activation read?
The activation was 12.5% (inactive).

Which activation does the source give for CN1CCCC(OC(=O)COc2ccc(Br)cc2)C1 (stereo unspecified) here?
The activation was 3.06% (inactive).

For COC(=O)c1sc(NC(=O)c2csc3c2CCCC3)nc1C, which activation is on record?
The activation was 95.3% (inactive).

Which activation does the source give for Fc1ccc2nc(Nc3nc4c(s3)CCCC4)sc2c1 here?
The activation was 143% (active).

Which activation does the source give for COCCNc1nc(N)c([N+](=O)[O-])c(NCCO)n1 here?
The activation was -12.7% (inactive).

For COc1ccc(NC(=O)CSc2nc(C)cs2)cc1, which activation is on record?
The activation was 6.05% (inactive).

For Brc1ccc(-c2csc(N/N=C/c3ccc4c(c3)OCO4)n2)cc1, which activation is on record?
Its activation is -0.09% (inactive).

Which activation does the source give for O=C1CC(c2ccccc2)=NN1c1ccc([N+](=O)[O-])cc1 here?
The activation was -12.9% (inactive).

For Brc1ccc(C2CC(c3ccccc3)=Nc3ccccc3N2)cc1 (stereo unspecified), which activation is on record?
Its activation is 176% (active).

Which activation does the source give for NC(=O)N1CCc2ccccc21 here?
The activation was -5.27% (inactive).

For Cc1ccccc1Nc1nc(N)nc(CSc2ccccc2)n1, which activation is on record?
Its activation is 159% (active).

With NC(=NC(=O)c1ccccc1)N1CCOCC1 as the compound, how does the activation read?
The activation was 9.73% (inactive).

With Cc1cccc(N(CC(=O)Nc2ccc(-c3nc4ccc(C)cc4s3)cc2)S(C)(=O)=O)c1 as the compound, how does the activation read?
The activation was 104% (inactive).

For COc1ccc(CN(C)C(C)C(=O)NC2CCCc3ccccc32)cc1 (stereo unspecified), which activation is on record?
The activation was 9.96% (inactive).

For O=c1cc(CSc2ccc(Cl)cc2)nc(N2CCOCC2)[nH]1, which activation is on record?
The activation was 6.36% (inactive).

With N/C(=N\OC(=O)c1ccc([N+](=O)[O-])cc1)c1ccccn1 as the compound, how does the activation read?
Its activation is 149% (active).

For CCOc1ccc2nc(NCCNS(=O)(=O)c3ccccc3)c(C#N)cc2c1, which activation is on record?
Its activation is 6.65% (inactive).

For COc1ccc(C(=O)Nc2nncs2)c(OC)c1, which activation is on record?
Its activation is 31.6% (inactive).

Which activation does the source give for CC(C)CNC(=S)NC(=O)c1ccc(Cl)cc1 here?
The activation was 37.3% (inactive).

With CN(C)CCn1c(=S)[nH]c2ccc(Cl)cc2c1=O as the compound, how does the activation read?
Its activation is -6.45% (inactive).

For NC1=NC(=O)C(Cc2cccc(Cl)c2)S1 (stereo unspecified), which activation is on record?
Its activation is 11.8% (inactive).

Which activation does the source give for Cc1cccc(OC(=O)c2sc3ncn(C)c(=O)c3c2C)c1 here?
The activation was 62.6% (inactive).

With CCc1ccc2oc(-c3ccc(N)cc3)nc2c1 as the compound, how does the activation read?
The activation was 141% (active).

For CCOc1cccc(/C=C/c2ccc3ccccc3n2)c1OC(C)=O, which activation is on record?
Its activation is 216% (active).

For Cc1ccc(-c2cc(N)on2)cc1, which activation is on record?
The activation was -4.88% (inactive).

Which activation does the source give for COc1ccc(C)cc1NC(=O)CSc1nc(SC)ns1 here?
Its activation is -17.1% (inactive).

With CC(C)N1CCC(NC(=O)Nc2ccccc2)CC1 as the compound, how does the activation read?
Its activation is 15.8% (inactive).

Which activation does the source give for O=C(CSC(=S)N1CCOCC1)c1ccccc1 here?
Its activation is 139% (active).

For O=C(Nc1ccc(F)cc1)N1CCCC(c2nc3c(nnn3Cc3ccccc3Cl)c(=O)[nH]2)C1 (stereo unspecified), which activation is on record?
Its activation is -4.96% (inactive).

Which activation does the source give for COc1cc([N+](=O)[O-])ccc1NC(=S)N1CCN(c2ccccn2)CC1 here?
Its activation is -4.93% (inactive).

With O=C(NCCOc1ccccc1Cl)C(=O)Nc1ccccc1 as the compound, how does the activation read?
Its activation is 0.2% (inactive).

Which activation does the source give for Cn1nnnc1SCC(=O)NNC(=O)c1ccc(Br)cc1 here?
Its activation is -3.54% (inactive).

For Cc1cccc(C(=O)c2cccc(C)c2)c1, which activation is on record?
Its activation is 7.97% (inactive).

Which activation does the source give for O=C(Nc1cccc(S(=O)(=O)Nc2ccc(Cl)cc2)c1)c1ccc2c(c1)OCCO2 here?
Its activation is -20.6% (inactive).

For CC(=O)NCCc1nc2cc(NC(=O)c3ccccc3)ccc2n1C, which activation is on record?
Its activation is 55.4% (inactive).

With Cc1ccnc(Nc2nc3ccccc3s2)n1 as the compound, how does the activation read?
The activation was 127% (inactive).
